According to PubChem BioAssay (Tox21):
Results filed as inconclusive are left out. Activity calls are given as the source filed them. Unless noted, calls come from the whole dose curve; as a rule, active = well fitted curve in the direction sought with a large enough effect in the repeat runs; inconclusive = weak or mixed curves; inactive = no such curve, though single readings can be large; an effect the other way counts as inactive or inconclusive.

Columns and labels:
[1] = qHTS assay to identify small molecule antagonists of the sonic hedgehog signaling (Shh) pathway (AID 1259369; calls by dose curve; note: nearly all actives have a fitted effect of over 45% in size)
In short: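 NIH/3T3 stable Gli1-Luc clone, 2,000 cells/well, 4hr settle; cpd + conditioned medium 24hr; Luc reagent 30min RT; luminescence.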

[2] = molecular target: Estrogen receptor beta (Homo sapiens) (UniProt Q92731); assay: qHTS assay to identify small molecule agonists of the estrogen receptor beta (ER-beta) signaling pathway (AID 1259377; active = well fitted activation curve with a large enough effect in the signal ratio in the repeat runs, not every such curve was filed as active; the % refers to the signal ratio)
Chain of Estrogen receptor beta (Homo sapiens) (Q92731 whole entry, looked up, the tested form may be a part): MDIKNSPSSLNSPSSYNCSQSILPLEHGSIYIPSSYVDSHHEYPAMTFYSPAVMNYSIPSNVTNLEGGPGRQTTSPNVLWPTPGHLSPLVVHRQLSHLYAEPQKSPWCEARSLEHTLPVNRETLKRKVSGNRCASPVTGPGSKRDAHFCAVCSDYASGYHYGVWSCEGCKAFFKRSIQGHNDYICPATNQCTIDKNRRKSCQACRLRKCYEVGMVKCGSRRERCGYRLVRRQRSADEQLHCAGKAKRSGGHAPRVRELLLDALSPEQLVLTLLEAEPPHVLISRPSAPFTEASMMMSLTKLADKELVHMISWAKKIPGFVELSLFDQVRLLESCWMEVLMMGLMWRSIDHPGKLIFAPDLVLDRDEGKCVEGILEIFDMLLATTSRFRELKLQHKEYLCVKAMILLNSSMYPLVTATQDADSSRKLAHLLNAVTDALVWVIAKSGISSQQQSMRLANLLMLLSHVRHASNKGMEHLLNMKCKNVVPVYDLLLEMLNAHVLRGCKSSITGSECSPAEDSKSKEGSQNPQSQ
In short: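 Agonist mode cell assay in GripTite HEK293T cells expressing an ER-beta fusion that drives beta-lactamase from an Upstream Activator Sequence; 16 hr compound exposure at 37C, then 2 h LiveBLAzer B/G FRET substrate at room temperature, fluorescence read-out.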

[3] = molecular target: Estrogen receptor beta (Homo sapiens) (UniProt Q92731); assay: qHTS assay to identify small molecule antagonists of the estrogen receptor beta (ER-beta) signaling pathway (AID 1259378; active = well fitted inhibition curve with a large enough effect in the signal ratio in the repeat runs, not every such curve was filed as active; the % refers to the signal ratio)
In short: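 ER-beta-UAS-bla HEK293T cells in 2% charcoal-stripped FBS medium treated with compound plus 1nM final 17-beta-estradiol for 16 hr at 37C. Beta-lactamase reporter read by FRET substrate fluorescence after 2 hours at room temperature.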

[4] = qHTS assay to identify small molecule agonists of the androgen receptor (AR) signaling pathway in the presence of an antagonist - cell viability counter screen (AID 1259379);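 note: MDA-kb2 human breast cancer cells carrying an MMTV luciferase reporter; series mostly up to about 92 µM; nearly all actives have a fitted effect of over 25% in size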
In short: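 MDA-kb2 viability measured by CellTiter-Fluor fluorescence in the same wells as the luciferase signal; nilutamide 3.0uM final; 15-point compound titration; 16 hr at 37C.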

[5] = qHTS assay to identify small molecule agonists of the estrogen receptor beta (ER-beta) signaling pathway - cell viability counter screen (AID 1259380); note: nearly all actives have a fitted effect of over 30% in size
In short: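 Measured: luminescence from CellTiter-Glo after 30 min at room temperature, added to wells already read for the LiveBLAzer FRET reporter (2 hr substrate); ER-beta-UAS-bla HEK293T cells had 16 hr compound treatment at 37C, 5% CO2.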

[6] = qHTS assay to identify small molecule antagonists of the estrogen receptor beta (ER-beta) signaling pathway - cell viability counter screen (AID 1259382); note: series mostly up to about 92 µM; nearly all actives have a fitted effect of over 55% in size
In short: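 Readout: luminescence, CellTiter-Glo, same wells as bla assay. System: ER-beta-UAS-bla GripTite HEK293T, 2% charcoal-stripped FBS. Exposure: compounds plus 1nM 17-beta-estradiol, 16 hr, 37C.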

[7] = molecular target: Estrogen receptor (Homo sapiens) (UniProt P03372); assay: qHTS assay to identify small molecule agonists of the estrogen receptor alpha (ER-alpha) signaling pathway in the presence of an antagonist (AID 1259383; calls by dose curve; note: top concentration of the series differs between compounds; nearly all actives have a fitted effect of over 15% in size)
Chain of Estrogen receptor (Homo sapiens) (P03372 whole entry, looked up): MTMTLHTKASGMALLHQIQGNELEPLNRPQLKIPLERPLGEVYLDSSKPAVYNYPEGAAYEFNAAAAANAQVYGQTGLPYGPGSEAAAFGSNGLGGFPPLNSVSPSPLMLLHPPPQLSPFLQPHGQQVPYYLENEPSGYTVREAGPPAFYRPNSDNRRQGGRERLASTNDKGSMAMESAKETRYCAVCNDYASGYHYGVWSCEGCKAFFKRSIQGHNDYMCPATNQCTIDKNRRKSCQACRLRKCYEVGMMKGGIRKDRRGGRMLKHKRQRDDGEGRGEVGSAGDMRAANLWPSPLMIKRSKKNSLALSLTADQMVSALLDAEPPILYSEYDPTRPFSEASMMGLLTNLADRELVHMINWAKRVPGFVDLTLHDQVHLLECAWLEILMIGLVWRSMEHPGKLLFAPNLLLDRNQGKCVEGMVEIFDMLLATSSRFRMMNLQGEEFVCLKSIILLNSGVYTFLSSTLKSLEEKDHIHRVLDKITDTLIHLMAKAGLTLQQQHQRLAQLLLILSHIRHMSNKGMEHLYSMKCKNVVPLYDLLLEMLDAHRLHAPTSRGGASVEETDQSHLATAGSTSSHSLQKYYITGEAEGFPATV
In short: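 Quantitative HTS confirmation: compounds titrated at 15 concentrations onto estrogen-deprived VM7Luc4E2 cells carrying a four-ERE luciferase construct, with ICI-182,780 present at 10.0nM final. Signal is luminescence after 22hr exposure.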

[8] = qHTS assay to identify small molecule agonists or antagonists of the thyroid stimulating hormone receptor (TSHR) signaling pathway - wild type cell line counter screen (AID 1259384; calls by dose curve)
In short: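 Wild-type Hek293 cells, 800/well, 18 h at 37C, then compound with Ro20-1724 for 30 min RT. cAMP by HTRF (cAMP-d2/anti-cAMP cryptate), 1 h RT, fluorescence read. 15 concentrations, triplicates.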

[9] = molecular target: Thyrotropin receptor (Homo sapiens) (UniProt P16473); assay: qHTS assay to identify small molecule antagonists of the thyroid stimulating hormone receptor (TSHR) signaling pathway (AID 1259385; calls by dose curve; note: nearly all actives have a fitted effect of over 20% in size)
Chain of Thyrotropin receptor (Homo sapiens) (P16473 whole entry, looked up): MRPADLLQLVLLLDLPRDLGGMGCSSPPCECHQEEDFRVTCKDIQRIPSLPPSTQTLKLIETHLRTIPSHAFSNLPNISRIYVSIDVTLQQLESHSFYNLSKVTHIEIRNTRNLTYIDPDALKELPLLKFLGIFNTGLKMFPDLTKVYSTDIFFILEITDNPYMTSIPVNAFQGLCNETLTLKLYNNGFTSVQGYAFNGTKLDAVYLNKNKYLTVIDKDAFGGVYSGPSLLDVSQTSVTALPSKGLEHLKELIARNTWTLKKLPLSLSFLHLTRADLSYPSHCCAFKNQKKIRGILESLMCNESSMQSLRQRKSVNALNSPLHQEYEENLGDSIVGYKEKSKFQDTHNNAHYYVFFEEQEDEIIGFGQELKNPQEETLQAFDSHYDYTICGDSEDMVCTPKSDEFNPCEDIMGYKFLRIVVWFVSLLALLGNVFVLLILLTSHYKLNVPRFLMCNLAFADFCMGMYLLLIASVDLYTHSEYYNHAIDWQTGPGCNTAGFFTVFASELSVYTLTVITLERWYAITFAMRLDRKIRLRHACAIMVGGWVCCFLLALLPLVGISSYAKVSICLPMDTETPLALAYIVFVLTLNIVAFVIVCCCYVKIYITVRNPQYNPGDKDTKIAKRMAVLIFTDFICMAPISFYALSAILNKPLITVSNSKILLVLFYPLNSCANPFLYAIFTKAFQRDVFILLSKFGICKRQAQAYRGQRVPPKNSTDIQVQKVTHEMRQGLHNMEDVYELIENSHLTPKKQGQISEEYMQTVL
In short: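 TSHR-HEK293 cells (800/well) plated 18 h, then compounds with Ro20-1724 and TSH at 1.5 ng/mL final, 30 min at room temperature. cAMP quantified by HTRF (cAMP-d2/anti-cAMP-cryptate, 1 h); 15 concentrations in triplicate.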

[10] = qHTS assay to identify small molecule agonists of the estrogen receptor alpha (ER-alpha) signaling pathway in the presence of an antagonist - cell viability counter screen (AID 1259386);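 note: series mostly up to about 92 µM; cells exposed to compounds for 22 h at 37 °C before the viability read; nearly all actives have a fitted effect of over 30% in size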
In short: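 The test measures whether compounds kill ER-alpha reporter cells (VM7Luc4E2) under antagonist co-treatment (ICI-182,780, 10.0nM). Fluorescence from CellTiter-Fluor is read after a 22hr exposure.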

[11] = molecular target: Progesterone receptor (Homo sapiens) (UniProt P06401); assay: qHTS assay to identify small molecule agonists of the progesterone receptor (PR) signaling pathway (AID 1346784; calls by dose curve; note: nearly all actives have a fitted effect of over 30% in size)
Chain of Progesterone receptor (Homo sapiens) (P06401 whole entry, looked up): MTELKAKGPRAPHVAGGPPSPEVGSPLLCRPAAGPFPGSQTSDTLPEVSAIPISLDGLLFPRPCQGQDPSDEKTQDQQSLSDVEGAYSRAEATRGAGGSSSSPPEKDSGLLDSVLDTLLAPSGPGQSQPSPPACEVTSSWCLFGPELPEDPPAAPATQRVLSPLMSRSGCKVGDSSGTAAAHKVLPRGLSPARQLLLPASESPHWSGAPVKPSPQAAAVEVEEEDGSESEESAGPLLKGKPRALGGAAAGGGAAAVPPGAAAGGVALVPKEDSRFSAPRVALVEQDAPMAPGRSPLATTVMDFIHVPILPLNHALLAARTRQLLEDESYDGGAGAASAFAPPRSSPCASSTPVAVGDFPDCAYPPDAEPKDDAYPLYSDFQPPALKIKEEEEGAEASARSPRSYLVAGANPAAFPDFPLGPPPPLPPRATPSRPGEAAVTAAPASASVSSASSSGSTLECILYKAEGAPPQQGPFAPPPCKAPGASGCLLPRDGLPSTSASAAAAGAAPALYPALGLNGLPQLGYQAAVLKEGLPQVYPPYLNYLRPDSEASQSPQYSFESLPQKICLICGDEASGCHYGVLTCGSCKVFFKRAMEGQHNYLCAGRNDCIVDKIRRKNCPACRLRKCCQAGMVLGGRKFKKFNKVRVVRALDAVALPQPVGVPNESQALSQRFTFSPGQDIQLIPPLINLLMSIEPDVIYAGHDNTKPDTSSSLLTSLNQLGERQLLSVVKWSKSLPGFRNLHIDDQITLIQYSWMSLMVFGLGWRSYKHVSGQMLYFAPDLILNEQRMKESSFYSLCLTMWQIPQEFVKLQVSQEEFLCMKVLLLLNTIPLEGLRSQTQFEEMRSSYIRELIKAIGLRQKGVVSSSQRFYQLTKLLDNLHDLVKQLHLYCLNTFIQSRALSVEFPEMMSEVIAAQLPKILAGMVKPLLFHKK
In short: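 Cells (PR-UAS-bla HEK 293T, GripTite) were plated in assay medium containing 2% charcoal-stripped FBS and incubated 6 hr. Test compounds in DMSO were added for 16 hr at 37C. FRET substrate was then loaded for 2 hr at room temperature before fluorescence reading.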

[12] = molecular target: Progesterone receptor (Homo sapiens) (UniProt P06401); assay: qHTS assay to identify small molecule antagonists of the progesterone receptor (PR) signaling pathway (AID 1346795; active = well fitted inhibition curve with a large enough effect in the signal ratio in the repeat runs, not every such curve was filed as active; the % refers to the signal ratio)
In short: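 Antagonist mode: compounds tested against 1 nM (final) promegestone stimulation in HEK293T cells expressing PR-UAS-bla reporter, 16 hr at 37C, 5% CO2; beta-lactamase activity detected via B/G FRET substrate after 2 hr at room temperature.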

[13] = qHTS assay to identify small molecule antagonists of the progesterone receptor (PR) signaling pathway - cell viability counter screen (AID 1346798); note: series mostly up to about 92 µM; nearly all actives have a fitted effect of over 50% in size
In short: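 Counter screen for cytotoxicity: viability of PR-UAS-bla HEK293T cells was measured with CellTiter-Glo luminescence following 16 hr compound exposure in the presence of R5020.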

[14] = qHTS assay to identify small molecule agonists of the progesterone receptor (PR) signaling pathway - cell viability counter screen (AID 1346799; calls by dose curve; note: nearly all actives have a fitted effect of over 45% in size)
In short: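 Cells (PR-UAS-bla HEK293T) are plated at 3,000/well in 2% charcoal-stripped FBS medium, rested 6 hr, dosed and incubated 16 hr at 37C. CellTiter-Glo is then added and luminescence measured after 30 min at room temperature.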

[15] = qHTS assay to identify small molecule antagonists of the TGF-beta/Smad signaling pathway - cell viability counter screen (AID 1346824); note: nearly all actives have a fitted effect of over 50% in size
In short: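 SBE-bla HEK 293T cells, incubated overnight, then compound plus 0.25 ng/mL TGF-beta1 (stock added) for 5 hr at 37 C. Viability was read in the same wells by CellTiter-Glo luminescence after 30 min at room temperature.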

[16] = qHTS assay to identify small molecule agonists of the TGF-beta/Smad signaling pathway - cell viability counter screen (AID 1346829); note: top concentration of the series differs between compounds; nearly all actives have a fitted effect of over 45% in size
In short: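 Compound-treated SBE-bla HEK 293T cells (5 hr, 37 C) were assessed for viability with CellTiter-Glo in parallel with the reporter read.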

[17] = qHTS assay to identify small molecule agonists of the TGF-beta/Smad signaling pathway (AID 1346859; active = well fitted activation curve with a large enough effect in the signal ratio in the repeat runs, not every such curve was filed as active; the % refers to the signal ratio; note: series mostly up to about 77 µM)
In short: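 Reporter line: HEK 293T with stably integrated SBE-controlled beta-lactamase. Compound exposure lasts 5 hr at 37 C and 5% CO2; substrate loading follows for 2 hr at room temperature, with emission read at 460 and 530 nm.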

[18] = molecular target: Thyrotropin-releasing hormone receptor (Homo sapiens) (UniProt P34981); assay: qHTS assay to identify small molecule agonists of the thyrotropin-releasing hormone receptor (TRHR) signaling pathway (AID 1346891; calls by dose curve;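 note: HEK293 cells expressing TRHR with calcium dye readout; series mostly up to about 58 µM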)
Chain of Thyrotropin-releasing hormone receptor (Homo sapiens) (P34981 whole entry, looked up): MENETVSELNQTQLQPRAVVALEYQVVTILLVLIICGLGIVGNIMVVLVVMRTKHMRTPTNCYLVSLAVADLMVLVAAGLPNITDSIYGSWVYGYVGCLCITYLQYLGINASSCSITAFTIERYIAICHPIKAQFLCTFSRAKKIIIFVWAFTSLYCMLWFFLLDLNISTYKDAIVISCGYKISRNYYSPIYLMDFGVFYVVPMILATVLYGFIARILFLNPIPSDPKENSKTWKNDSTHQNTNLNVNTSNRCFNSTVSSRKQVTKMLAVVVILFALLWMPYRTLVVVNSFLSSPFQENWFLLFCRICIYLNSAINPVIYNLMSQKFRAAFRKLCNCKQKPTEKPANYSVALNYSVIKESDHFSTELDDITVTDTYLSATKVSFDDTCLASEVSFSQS
In short: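 Cells: TRHR-Hek293, seeded and incubated 18 h. Dye loading: 2 h at 37 °C. Compound added from DMSO stock by pin tool. Read-out: kinetic calcium fluorescence over 3 min.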

[19] = molecular target: Thyrotropin-releasing hormone receptor (Homo sapiens) (UniProt P34981); assay: qHTS assay to identify small molecule antagonists of the thyrotropin-releasing hormone receptor (TRHR) signaling pathway (AID 1346877; active = well fitted inhibition curve with a large enough effect in the repeat runs, not every such curve was filed as active; note: series mostly up to about 51 µM)
In short: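 Overnight-plated (18 h, 37 °C) HEK293 cells expressing TRHR were dye-loaded 2 h, treated with compound, then stimulated with TRH at 1 nM final. Fluorescence intensity was captured every second for 3 min.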

Measured: Potency

CC(O)c1ccccc1 (stereo unspecified)
not listed: [19]
inactive: all other assays above

c1ccc2sc(SN(C3CCCCC3)C3CCCCC3)nc2c1
not listed: [12] | [18] | [19]
inactive: all other assays above

CO/N=C(/C(=O)N[C@@H]1C(=O)N2C(C(=O)O)=C(COC(N)=O)CS[C@H]12)c1ccco1
not listed: [7] | [11] | [12]
inactive: all other assays above

CN(C)CCN1C(=O)c2ccccc2N(C)c2ccccc21
not listed: [8] | [19]
inactive: all other assays above

O=c1[nH]c2ccc(Cl)cc2o1
not listed: [8] | [16] | [18] | [19]
inactive: all other assays above

Cc1[nH]cnc1CN1CCc2c(c3ccccc3n2C)C1=O
not listed: [7] | [18] | [19]
inactive: all other assays above

C=C1CCC2CC1C2(C)C (stereo unspecified)
inactive: all assays above

O=C1NCCN1CCO
not listed: [7] | [8] | [9] | [18] | [19]
inactive: all other assays above
